The values below come from PubChem BioAssay (NCATS).

“And” between values parts separate entries of the source, which are not always exact repeats. Equal entries are not always repeated. Results filed as inconclusive are left out. The source made the active and inactive calls. Calls come from the whole dose curve; as a rule, active = well fitted curve in the direction sought with a large enough effect; inconclusive = small, poorly fitted or top-dose-only effect, or another doubt; inactive = no such curve, though single readings can be large or run the other way.
% is set by controls: 0 for no effect and ±100 for the full control effect; potency is the fitted concentration of half-maximal effect.

The experiment is described as follows: qHTS Assay for Identifying Gametocytocidal Compounds (AID 743244).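 For max response: actives lower the fluorescent signal which means gametocytes are killed.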 To be noted: P. falciparum 3D7 stage III-V gametocytes, alamarBlue, 72 h; max response: active compounds read low. In short, it runs like this: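 Late gametocytes (III–V), P. falciparum 3D7; 72 h drug, then 24 h alamarBlue; resazurin reduction read by fluorescence.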
In the case of `C[C@]12CC[C@@H]3c4ccc(O)cc4CC[C@H]3[C@@H]1C[C@@H](O)[C@@H]2O`, the max response is 5.6% (inactive).

For the compound `CCCCCC=CCC=CCCCCCCCC(=O)OCC`, the max response is 0.796% (inactive).

As to `Cc1c(C)n(Cc2ccccc2)c2ccc(C(=O)OCCN(C)C)cc12`, the max response is 28.3% (inactive).

For the compound `C[C@H](O)C(=O)Nc1c(I)c(C(=O)NC(CO)CO)c(I)c(C(=O)NC(CO)CO)c1I`, the max response was 9.34% (inactive).

For the compound `CC(=O)Nc1c(I)cc(I)c(C(=O)O)c1I`, the max response was 44.8% (inactive).

For `OC(CCN1CCCCC1)(c1ccccc1)c1ccccc1`, the max response is 13.3% (inactive).

For the compound `CCCCCCC[N+](CC)(CC)CCCCc1ccc(Cl)cc1`, the Potency is 3.55 µM (active).

For `CCCCCCCCCCCCCCCCOP(=O)([O-])OCC[N+](C)(C)C`, the max response was -10.8% (inactive).

Take `C[N+]1(CCCCC[N+]2(C)CCCC2)CCCC1`: the max response is 12.3% (inactive) and 19.3% (inactive).

Take `CC(=O)[C@H]1CC[C@H]2[C@@H]3C[C@H](C)C4=CC(=O)CC[C@]4(C)[C@H]3[C@@H](O)C[C@]12C`: the max response was 9.78% (inactive).

Take `CC(=O)N/N=C/c1ccc([N+](=O)[O-])o1`: the Potency was 31.6 µM (active).

In the case of `CN1C2CCC1CC(OC(=O)c1c[nH]c3ccccc13)C2` (configuration not stated), the max response is 9.76% (inactive).

`CCCCOc1ccc(OCCCN2CCOCC2)cc1`: the max response was 1.4% (inactive).

For the compound `C[C@@H]1C(=O)NC2=Nc3cccc(Cl)c3CN21`, the max response is -15.6% (inactive) and 9.95% (inactive).

As for `CC(C)n1nc(-c2cc3cc(O)ccc3[nH]2)c2c(N)ncnc21`, the max response was -4.02% (inactive).

As for `C1CCc2nnnn2CC1`, the max response is -4.71% (inactive).

For the compound `C[C@]12CCC(=O)C=C1[C@@H]1C[C@@H]1[C@H]1[C@@H]3[C@@H]4C[C@@H]4[C@@]4(CCC(=O)O4)[C@@]3(C)CC[C@@H]12`, the max response is 5.27% (inactive).

In the case of `NC[C@H]1O[C@H](O[C@H]2[C@H](O)[C@@H](O[C@H]3O[C@H](CO)[C@@H](O)[C@H](N)[C@H]3O)[C@H](N)C[C@@H]2N)[C@H](N)[C@@H](O)[C@@H]1O`, the max response was -18.8% (inactive) and 4.69% (inactive).

Turning to `Cc1c(C(N)=O)cc([N+](=O)[O-])cc1[N+](=O)[O-]`, the max response is -0.173% (inactive).

For the compound `CN(C/C=C/c1ccccc1)Cc1cccc2ccccc12`, the max response was 6.22% (inactive).

Take `COc1c(C)c2c(c(O)c1C/C=C(\C)CCC(=O)O)C(=O)OC2`: the max response is 31.6% (inactive).

Regarding `O=C1CCC(c2ccc(-n3ccnc3)cc2)=NN1`, the max response was -0.884% (inactive) and -6.59% (inactive).

With `COc1cc(/C=C/C(=O)O[C@H]2CC[C@]34C[C@]35CC[C@]3(C)[C@@H]([C@H](C)CCC=C(C)C)CC[C@@]3(C)[C@@H]5CC[C@H]4C2(C)C)ccc1O`, the max response is -6.26% (inactive) and 0.13% (inactive).

For the compound `COC(=O)[C@H]1[C@H]2C[C@H]3c4[nH]c5ccccc5c4CCN3C[C@H]2CC[C@@H]1O`, the max response is 13.2% (inactive) and 17.2% (inactive).

For `COc1cc(OC)cc(OC)c1`, the max response is 0.294% (inactive).

Turning to `CC1(C)OC[C@@H](COC(=O)CCc2ccc(OC[C@@H](O)CNCCNC(=O)N3CCOCC3)cc2)O1`, the max response was -9.37% (inactive) and -4.75% (inactive).

For `CCOC(=O)COc1ccc2c(C)c(CCN(CC)CC)c(=O)oc2c1Cl`, the max response was -0.591% (inactive).

In the case of `COc1cc2c(cc1OC)C(=O)C(CC1CCN(Cc3ccccc3)CC1)C2` (configuration not stated), the max response is 3.63% (inactive).

Take `CC(=O)OCC(=O)[C@@]1(O)[C@H](C)C[C@H]2[C@@H]3CCC4=CC(=O)C=C[C@]4(C)[C@@]3(F)[C@@H](O)C[C@@]21C`: the max response is 9.89% (inactive) and -3.15% (inactive).

On to `CC(=O)CC(c1ccc([N+](=O)[O-])cc1)c1c(O)c2ccccc2oc1=O` (configuration not stated), for which the max response is 29.4% (inactive).

Turning to `CC(=O)OCC(=O)[C@@]12OC(C)(C)O[C@@H]1C[C@H]1[C@@H]3C[C@H](F)C4=CC(=O)C=C[C@]4(C)[C@@]3(F)[C@@H](O)C[C@@]12C`, the max response is 1.24% (inactive).

As for `CN(C(=O)CN(CCO)CC(=O)N(C)C(C)(C)Cc1ccccc1)C(C)(C)Cc1ccccc1`, the max response is -1.55% (inactive).

Regarding `Cc1ccc(Nc2c(F)cccc2Cl)c(CC(=O)O)c1`, the max response is 0.561% (inactive).

Consider `COC(=O)CCc1ccc(OCC(O)CNC(C)C)cc1` (configuration not stated), for which the max response was 1.13% (inactive).

For `CN(C)CCCOc1nn(Cc2ccccc2)c2ccccc12`, the max response was 10.4% (inactive).

With `Nc1nc2ncc(CNc3ccc(C(=O)N[C@@H](CCC(=O)O)C(=O)O)cc3)nc2c(=O)[nH]1`, the max response is 17.9% (inactive).

In the case of `CC(Cc1cccc(C(F)(F)F)c1)NCCOC(=O)c1ccccc1` (configuration not stated), the max response is 8% (inactive).
